Laboratory results as given in PMC5540273 (PLoS ONE, 2017).

Experiments:
Conditions in all cases: concentration: 1 μM,replicates: in singlicate; n = 1
DYRK1B = tested on: DYRK1B
DYRK2 = tested on: DYRK2
EGFR = tested on: EGFR
EIF2AK1 = tested on: EIF2AK1
EPHA1 = tested on: EPHA1
EPHA2 = tested on: EPHA2
EPHA3 = tested on: EPHA3
EPHA4 = tested on: EPHA4
EPHA5 = tested on: EPHA5
EPHA6 = tested on: EPHA6
EPHA7 = tested on: EPHA7
EPHA8 = tested on: EPHA8
EPHB1 = tested on: EPHB1
EPHB2 = tested on: EPHB2
EPHB3 = tested on: EPHB3
EPHB4 = tested on: EPHB4
EPHB6 = tested on: EPHB6
ERBB2 = tested on: ERBB2
ERBB3 = tested on: ERBB3
ERBB4 = tested on: ERBB4
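Note: KINOMEscan kinase panel screen.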

| SMILES | %Inh (DYRK1B) | %Inh (DYRK2) | %Inh (EGFR) | %Inh (EIF2AK1) | %Inh (EPHA1) | %Inh (EPHA2) | %Inh (EPHA3) | %Inh (EPHA4) | %Inh (EPHA5) | %Inh (EPHA6) | %Inh (EPHA7) | %Inh (EPHA8) | %Inh (EPHB1) | %Inh (EPHB2) | %Inh (EPHB3) | %Inh (EPHB4) | %Inh (EPHB6) | %Inh (ERBB2) | %Inh (ERBB3) | %Inh (ERBB4) |
| --- | --- | --- | --- | --- | --- | --- | --- | --- | --- | --- | --- | --- | --- | --- | --- | --- | --- | --- | --- | --- |
| OCCn1cc(-c2cnc3nnn(Cc4ccc5ncccc5c4)c3n2)cn1 | 19% | 0% | 0% | 0% | 0% | 0% | 0% | 0% | 0% | 0% | 0% | 0% | 0% | 0% | 0% | 0% | 17% | 5% | 0% | 0% |
| O=C(Nc1ccccc1)c1cccc(Oc2ccc3nccn3n2)c1 | 28% | 0% | 3% | 0% | 7% | 19% | 0% | 4% | 0% | 2% | 0% | 1% | 13% | 8% | 0% | 3% | 64% | 0% | 39% | 0% |
| O=C(Nc1n[nH]c2cc(-c3ccco3)ccc12)C1CC1 [SB-737447] | 0% | 31% | 9% | 0% | 0% | 10% | 19% | 0% | 0% | 0% | 0% | 0% | 0% | 0% | 6% | 0% | 34% | 0% | 0% | 0% |
| COC(=O)Nc1nc2cc(Oc3ccc(NC(=O)Nc4cc(C(F)(F)F)ccc4Cl)cc3)ccc2[nH]1.Cl [GW697465] | 0% | 0% | 42% | 0% | 91% | 96.2% | 43% | 92% | 37% | 93.7% | 84% | 99.7% | 62% | 60% | 10% | 51% | 83% | 45% | 25% | 37% |
| Cc1ccc(C(=O)Nc2ccc(Oc3ccc4nc(NC(=O)C5CC5)cn4c3)c(F)c2)c(=O)n1-c1ccccc1 | 39% | 0% | 0% | 0% | 91.8% | 98.5% | 49% | 90.1% | 45% | 95.4% | 74% | 99.8% | 83% | 94.8% | 11% | 75% | 99.1% | 30% | 43% | 3% |
| CN(c1ccccc1CNc1nc(Nc2ccc3c(c2)CC(=O)N3)ncc1C(F)(F)F)S(C)(=O)=O | 30% | 1% | 0% | 0% | 12% | 4% | 0% | 2% | 6% | 34% | 61% | 0% | 11% | 4% | 0% | 0% | 38% | 0% | 0% | 0% |
| CCN1CCN(CCCC(=O)Nc2n[nH]c3nc(-c4ccc(O)cc4)c(Br)cc23)CC1 [SB-731579] | 77% | 74% | 0% | 71% | 0% | 0% | 6% | 0% | 0% | 0% | 0% | 0% | 0% | 6% | 0% | 0% | 0% | 24% | 66% | 0% |
| CCn1c(-c2nonc2N)nc2cncc(CNC3CCNCC3)c21.Cl [SB-747651] | 12% | 25% | 35% | 2% | 6% | 0% | 0% | 9% | 0% | 3% | 9% | 0% | 12% | 0% | 8% | 0% | 0% | 21% | 8% | 0% |
| COC(=O)c1cccc(NC(=O)NC2CCN(c3ccnc(Nc4cc(OC)c(OC)c(OC)c4)n3)C2)c1 (stereo not shown) [GSK1379767] | 15% | 2% | 33% | 0% | 0% | 16% | 15% | 6% | 0% | 0% | 4% | 7% | 10% | 0% | 8% | 20% | 86% | 51% | 31% | 0% |
| CS(=O)(=O)c1cccc(CNc2nc(Nc3ccc4c(c3)[C@@H]3C[C@@H]4CNC3=O)ncc2C(F)(F)F)c1 | 6% | 12% | 5% | 0% | 12% | 2% | 6% | 2% | 0% | 11% | 63% | 0% | 40% | 19% | 5% | 16% | 72% | 15% | 0% | 20% |
| COc1cc2nccc(Nc3ccc(Oc4ccccc4)cc3)c2cc1OC.Cl [GI261656] | 18% | 9% | 88% | 0% | 0% | 5% | 0% | 0% | 0% | 0% | 0% | 0% | 9% | 0% | 0% | 3% | 90.9% | 80% | 99.6% | 85% |
| CCNCC(Cc1ccccc1)NC(=O)c1cc(Br)c(-c2ccnc3[nH]ccc23)s1.Cl.Cl (stereo not shown) [GSK1383280] | 53% | 31% | 28% | 0% | 25% | 24% | 45% | 0% | 0% | 7% | 9% | 26% | 7% | 0% | 17% | 0% | 0% | 3% | 0% | 22% |
| Cc1cccc(-c2nc(Nc3ccncc3)c3sccc3n2)n1 [GW869641] | 9% | 35% | 16% | 17% | 0% | 0% | 26% | 8% | 23% | 16% | 6% | 2% | 15% | 6% | 16% | 0% | 30% | 29% | 29% | 13% |
| CC(=O)Nc1nc2cnc(Nc3cc(NC(=O)c4cccc(CC(C)(C)C#N)c4)ccc3C)nc2s1 | 31% | 0% | 0% | 30% | 0% | 84% | 65% | 54% | 21% | 38% | 4% | 72% | 11% | 55% | 13% | 37% | 61% | 42% | 9% | 0% |
| Cc1ccc(Nc2ccnc(Nc3ccc4c(c3)CS(=O)(=O)C4)n2)cc1O.Cl [GW579362] | 48% | 88% | 55% | 17% | 91.3% | 83% | 78% | 53% | 32% | 53% | 44% | 85% | 78% | 25% | 0% | 16% | 91.7% | 17% | 34% | 69% |
| O=C(NCC1CC1)c1ccc(-c2cc(C(=O)NC3CC3)ccc2F)cc1 [GW810445] | 24% | 0% | 15% | 0% | 0% | 0% | 10% | 0% | 0% | 0% | 0% | 3% | 4% | 0% | 0% | 0% | 0% | 11% | 0% | 33% |
| CS(=O)(=O)Nc1ccc(-c2ccnc3[nH]ccc23)cc1 [GSK993273] | 84% | 44% | 17% | 1% | 19% | 0% | 0% | 20% | 0% | 6% | 13% | 18% | 19% | 6% | 18% | 0% | 5% | 15% | 0% | 0% |
| Cn1ccc2ncnc(Oc3ccc(NC(=O)Nc4cc(C(C)(C)C)on4)c(Cl)c3)c21 | 39% | 23% | 50% | 3% | 71% | 85% | 93.4% | 68% | 58% | 99.6% | 90% | 98.9% | 65% | 78% | 40% | 35% | 64% | 81% | 5% | 0% |
| N#Cc1cccc(C(=O)NC2CCN(c3ccnc(Nc4ccc(F)cc4)n3)C2)c1 (stereo not shown) [GSK1379708] | 0% | 0% | 14% | 0% | 1% | 0% | 0% | 0% | 0% | 2% | 0% | 0% | 9% | 0% | 13% | 5% | 0% | 9% | 0% | 10% |
| COc1cccc(C2=C(Nc3cccc(Cl)c3)C(=O)NC2=O)c1 [SB-341556] | 0% | 2% | 25% | 9% | 18% | 19% | 0% | 23% | 0% | 13% | 7% | 20% | 0% | 0% | 17% | 4% | 29% | 0% | 0% | 0% |
